High-throughput results: PubChem BioAssay, National Center for Advancing Translational Sciences (NCATS)
DRD3 agonist – agonists of human D3 dopamine receptor | P35462 | D3R DiscoveRx beta-arrestin cells, luminescence, 90 min | max activation, % | 0.58% of 410,000 active; in the data active means max activation above about 30%; further: 0% is about no effect
Target sequence (P35462 whole entry, looked up): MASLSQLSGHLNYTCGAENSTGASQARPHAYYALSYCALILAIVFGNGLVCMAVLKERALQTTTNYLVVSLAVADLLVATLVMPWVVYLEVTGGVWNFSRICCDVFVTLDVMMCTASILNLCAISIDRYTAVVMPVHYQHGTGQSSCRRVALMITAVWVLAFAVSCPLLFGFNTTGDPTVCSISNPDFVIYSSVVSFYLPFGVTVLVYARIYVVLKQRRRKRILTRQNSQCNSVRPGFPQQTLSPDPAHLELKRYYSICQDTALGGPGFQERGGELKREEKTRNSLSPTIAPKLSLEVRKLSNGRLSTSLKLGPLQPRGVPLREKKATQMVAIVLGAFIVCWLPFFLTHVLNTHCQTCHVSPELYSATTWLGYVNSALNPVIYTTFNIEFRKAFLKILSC
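Cells at 1500/well, incubated overnight, then treated with pinned compounds (dopamine as control) for 90 min at 37 degrees C. DiscoveRx reagent added for 30 - 60 minutes at room temperature; luminescence read.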
DT40 TDP1 no CPT – qHTS for Inhibitors of human tyrosyl-DNA phosphodiesterase 1 (TDP1): qHTS in cells in absence of CPT. DT40 Tdp1-/- hTDP1 cells, no CPT, ATP luminescence, 48 h. Potency, µM (highest dose often 46.2 µM), for inactives: at the top dose activity change, negative = growth inhibition, actives largely listed as inhibitors. 15% of 420,000 active. AID 686978, 2013; further: potency means the concentration at half of the fitted maximal effect; on the % scale 0 is the no-effect control and ±100 the full control effect; nearly all actives have a fitted effect of over 55% in size
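No-CPT arm: Tdp1-/-;hTDP1 DT40 cells (400/well) plus compounds, incubated ≥48 hr at 37 °C. Readout CellTiter-Glo luminescence.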
IL-1B inflam inh – inhibitors of inflammasome signaling (IL-1 beta secretion) | THP-1 LPS/ATP IL-1B secretion, AlphaLISA, 16 h; hits give low values | activity change, % at 57.5 µM | 4.7% of 360,000 active | AID 743279; in the data active means activity change below about -50%; inconclusive means mostly about -30% to -49%; further: on the % scale 0 is the no-effect control and ±100 the full control effect
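THP-1 cells pretreated 1 hr with compounds (up to 57.5 uM final), then stimulated with LPS (250 ng/mL final) plus ATP (1.25 mM final); secreted IL-1B measured by AlphaLISA after 16 hr, decreased signal indicating inhibition.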
DT40 TDP1 CPT – DT40-hTDP1 cell growth loss with CPT; 12% of 420,000 active; chicken DT40 Tdp1-/-;hTDP1 cells + 20 nM CPT, ATP luminescence, 48 h; Potency, µM (highest dose often 46.2 µM), for the others: at the top dose activity change, negative = growth inhibition, usual class: inhibitors; AID 686979; further: potency means the concentration at half of the fitted maximal effect; on the % scale 0 is the no-effect control and ±100 the full control effect; nearly all actives have a fitted effect of over 55% in size
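Chicken DT40 Tdp1-/- cells complemented with human TDP1, 400 cells/well, exposed to compounds plus 20 nM camptothecin for at least 48 h at 37 C; viability read as ATP content by CellTiter-Glo luminescence.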
DRD3 antagonist – D3 dopamine receptor (human) antagonism. P35462. D3R cells, DiscoveRx beta-arrestin luminescence, antagonist mode; hits give low values. max response, negative = inhibition, %. 2.5% of 360,000 active; in the data active means max response below about -50%; inconclusive means no clear call, values can overlap the other calls; further: on the % scale 0 is the no-effect control and ±100 the full control effect
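Cells plated overnight at 1500 cells/well, then exposed to library compounds with dopamine controls for 90 minutes at 37 degrees C. DiscoveRx reagent added for 30–60 minutes at room temperature; luminescence read, quantitative HTS format.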
ClpP mod – qHTS Assay for Activators of ClpP. ATP-dependent Clp protease proteolytic subunit (Bacillus subtilis (strain 168)), P80244. Potency, µM (series often up to 57.5 µM), without a hit: at the highest dose activity change, negative = active. purified B. subtilis ClpP, FRET peptide cleavage, 20 min. AID 651965, 2013. 1.9% of 340,000 active; active means well fitted falling curve with a large enough effect; inconclusive means small, poorly fitted or top-dose-only effect; inactive means no such curve, though single readings can be large or run the other way; further: potency means the concentration at half of the fitted maximal effect; the source files actives as falling curves though it sought activators and does not explain the sign; nearly all actives have a fitted effect of over 65% in size
Target sequence (P80244 whole entry, looked up): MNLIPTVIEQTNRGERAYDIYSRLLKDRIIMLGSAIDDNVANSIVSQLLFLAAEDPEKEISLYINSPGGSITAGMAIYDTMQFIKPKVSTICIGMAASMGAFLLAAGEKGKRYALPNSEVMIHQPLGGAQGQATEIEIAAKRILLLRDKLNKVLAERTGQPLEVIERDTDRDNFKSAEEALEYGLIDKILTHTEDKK
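ClpP 10 microg/mL final, pH 8 Tris/KCl buffer with BSA, glycerol, Tween-20; compound pinned in; FRET-FV substrate; RT 20 min; Ex320/Em430; ΔFRET vs ADEP 5.8 microM, DMSO, no enzyme.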
* = called active by the depositor; u = inconclusive; x = no result shown. Only some compounds are listed: those with a hit (about 21% of all), similar ones and a draw of the others. Unless noted, the call rests on the fitted dose curve; in most records, active means well fitted inhibition curve with a large enough effect; inconclusive means small, poorly fitted or top-dose-only effect; inactive means flat fitted curve, though single readings scatter.

SMILES | DRD3 agonist | DT40 TDP1 no CPT | IL-1B inflam inh | DT40 TDP1 CPT | DRD3 antagonist | ClpP mod
O=c1oc2ccccc2c(N2CCN(c3ccc(F)cc3)CC2)c1CN1CCCC1 | -15 | 16µM* | x | u | x | 1%
COc1ccc(-n2c(=O)c3c4c(sc3n(CC(=O)N3CCCCC3C)c2=O)CCC4)c(OC)c1 (centres undefined) | 2 | u | x | u | x | 1%
CCCCN(CC)C(=O)CCNS(=O)(=O)c1ccc2c(c1)c(=O)n(C)c(=O)n2C | 0 | -28% | x | -12% | x | -23%
CCCS(=O)(=O)NC(=O)C1(C)CCCN(C(=O)c2ccc(C(=O)OC)cc2)C1 (centres undefined) | -9 | -2% | 0 | -3% | 0 | 1%
Cc1ccc(-c2nnn(CC(=O)N(c3ccccc3F)C(C(=O)NC3CCCC3)c3ccco3)n2)o1 (centres undefined) | -38 | 16µM* | -11 | 29µM* | -23 | 2%
CCc1ccccc1NC(=O)CN1CCN(CC(=O)Nc2cc(C)ccc2OC)CC1 | 0 | 6.5µM* | -2 | u | -8 | x
CCSc1ccc([C@@H]2[C@@H]3C(=O)N(CC)C(=O)[C@@H]3[C@]3(C(=O)OC)CCCCN23)cc1OC | -2 | u | -17 | -11% | -11 | -3%
COCCNc1nc(-c2cc(C)n(CCc3ccc(OC)cc3)c2C)cs1 | -1 | 18µM* | -16 | 16µM* | 0 | 2%
CCCc1cc(=O)oc2cc(C)cc(OCC(=O)Nc3ccc(CN4CCOCC4)cc3)c12 | -16 | 5.8µM* | 0 | 18µM* | -9 | 4%
Cc1cc(C)c(S(=O)(=O)Nc2c(C)[nH]c(=O)[nH]c2=O)c(C)c1 | -6 | 23µM* | 1 | 16µM* | -21 | -7%
Fc1cccc(/C=N/Nc2nncc3ccccc23)c1 | -10 | u | -6 | u | -12 | 2%
CCCCn1c(N)c(N(CCOC)C(=O)c2cc(-c3ccc(OC)cc3)nc3ccccc23)c(=O)[nH]c1=O | -1 | 0% | -13 | 16% | 2 | 11µM*
CC(C)Cc1cc(-c2ccco2)c(C#N)c(N)n1 | 5 | -2% | -8 | 10% | 10 | 3.2µM*
O=C(Nc1ncc(Cc2ccc(SC(F)F)cc2)s1)c1ccc(OC(F)F)cc1 | 1 | 1µM* | 22 | 1.3µM* | 11 | 107%
Cc1ccc(NC(=O)Nc2ccno2)cc1 | 4 | 16µM* | -13 | u | 6 | -4%
CCS(=O)(=O)N1CCc2cc(C(=O)Nc3ccc(C(=O)OC)cc3)ccc21 | -23 | u | x | u | x | 7%
N#Cc1ccccc1Cn1c(SCC(=O)Nc2ccc(F)cc2)nc2ccccc21 | 8 | u | x | u | x | 1%
O=C1C2C3C=CC(O3)C2C(=O)N1N=Cc1ccc2c(c1)OCO2 (centres undefined) | 2 | -16% | -20 | -14% | 8 | x
Fc1ccc(CNc2nc(-c3ccc(Cl)cc3)cc(C(F)(F)F)n2)cc1 | -15 | 18µM* | x | 23µM* | x | 4%
CC(C)[C@H](NC(=O)OCc1ccccc1)C(=O)OCC(=O)N1C(C)CCCC1C (some centres undefined) | 8 | -30% | 12 | -3% | 14 | x
COc1ccc(CC(=O)Oc2ccc(C(C)(C)C)cc2)cc1S(=O)(=O)N1CCOCC1 | 2 | 13% | 6 | -10% | 27 | 1%
N#Cc1ccc(CN2CC3(CCN(C(=O)c4ccncc4)CC3)C2)cc1 | x | -14% | x | 9% | x | x
CN1CCN(c2ncc3nc(-c4ccccc4)c(=O)n(CCc4ccccc4)c3n2)CC1 | x | -13% | x | u | x | x
Oc1ccc(Nc2nc(-c3cccs3)cs2)cc1 | 2 | 6% | -3 | -7% | -13 | -3%
COc1ccc([C@H]2CN(Cc3ccccc3)C(=O)[C@@H]2CC(=O)Nc2ccccc2)cc1 | -11 | u | -1 | -1% | u | -1%
SMILES | DRD3 agonist | DT40 TDP1 no CPT | IL-1B inflam inh | DT40 TDP1 CPT | DRD3 antagonist | ClpP mod
Cc1ccc(-c2nc3ncccc3o2)cc1NC(=O)c1ccc([N+](=O)[O-])o1 | 0 | 16µM* | -97* | 15µM* | -16 | x
CCOC(=O)c1cc2c(=O)n3ccccc3nc2n(Cc2ccco2)c1=NC(=O)c1ccc(C(C)(C)C)cc1 | 11 | -27% | x | -13% | x | 4%
CCOc1ccc(S(=O)(=O)N2CCN(C(=O)C3CC3C)CC2)cc1 (centres undefined) | -4 | u | 8 | -16% | 1 | x
CC(=O)c1cccc(Nc2nc(-c3sc(C)nc3C)cs2)c1 | 5 | u | -57* | u | 38 | -1%
Cc1ccc(CCNC(=O)CCn2c(=O)c3cccn3c3ccc(F)cc32)cc1 | -7 | 18µM* | -18 | u | -22 | u
C=CC[C@@H](CC(=O)NCCO)C(=O)N[C@@H](COC(=O)[C@@H](CC=C)CC(=O)OC(C)(C)C)Cc1ccccc1 | -4 | -27% | -6 | u | 0 | -1%
CCOC(=O)Nc1cc(=O)c2ccccc2o1 | -3 | 13µM* | 23 | 8.2µM* | 15 | 32µM*
COc1ccc(NC(=O)c2cnn(-c3ccccc3)c2C)c(OC)c1 | 0 | -6% | -5 | 0% | -61* | x
COc1cc(CNC(=O)c2ccc(Cn3nc(C)c(Cl)c3C)o2)cc(OC)c1 | 10 | 8.2µM* | -12 | u | 10 | 1%
Cc1cccc(S(=O)(=O)N2CCCc3ccccc32)c1 | 19 | u | 34 | 26µM* | -8 | -1%
O=C(CSc1nnc(CNC(=O)c2ccc(F)cc2)o1)NCC1CCCO1 (centres undefined) | 4 | 1% | 0 | -9% | -6 | -1%
COC(=O)[C@@]12CCCN1[C@H](c1ccc(-c3ccc(Cl)c(Cl)c3)c(OC)c1)[C@H]1C(=O)N(C)C(=O)[C@H]12 | -24 | 23µM* | u | 13µM* | u | -2%
